# According to PubChem BioAssay (NCI):
# Values joined by “and” are separate entries in the source; they are usually repeats but may differ in a detail not shown here. Identical values can stand only once. The panel holds about 79,000 compounds, 15% with a hit somewhere; the sample as a whole holds those more often. Where a structure was tested more than once in an assay, its records may differ in their call. Active and inactive are the calls of the source. No stated cut-off is given here; in the data, active means growth inhibition above about 70%; inactive means the rest.
# Legend:
# [1] = NCI Yeast Anticancer Drug Screen. Data for the mlh1 rad18 strain (AID 175); conditions: S. cerevisiae mlh1 rad18 strain growth inhibition, stronger effect = higher value
# Procedure, shortened: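 In this whole-cell yeast screen, a strain with altered DNA damage repair is challenged with compound, and its growth is measured against matched vehicle-treated controls.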
# [2] = NCI Yeast Anticancer Drug Screen. Data for the rad18 strain (AID 177); conditions: S. cerevisiae rad18 mutant growth inhibition, stronger effect = higher value
# Procedure, shortened: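 Screen uses a yeast strain with a defined lesion in DNA damage repair; compound effect is read as loss of growth compared to untreated vehicle cultures.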
# [3] = NCI Yeast Anticancer Drug Screen. Data for the rad52 strain (AID 147);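 further: 0% = growth of vehicle-treated control cultures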; conditions: S. cerevisiae rad52 mutant growth inhibition, stronger effect = higher value
# Procedure, shortened: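 Measured: yeast growth inhibition. System: strain with a defined DNA damage repair alteration. Reference: vehicle-treated control cultures.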
# [4] = NCI Yeast Anticancer Drug Screen. Data for the wt1 strain (AID 149);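 further: 0% = growth of vehicle-treated wt1 cultures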; conditions: S. cerevisiae wt1 strain (SPY 50644) growth inhibition, stronger effect = higher value
# Procedure, shortened: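 Yeast wt1 strain exposed to compounds; growth inhibition measured relative to vehicle-treated controls.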
# [5] = NCI Yeast Anticancer Drug Screen. Data for the rad50 strain (AID 155);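 further: 0% = growth of vehicle-only cultures of the same strain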; conditions: S. cerevisiae rad50 strain growth inhibition, stronger effect = higher value
# Procedure, shortened: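 Yeast carrying a defined DNA repair defect were exposed to test compounds, and growth was compared with vehicle-treated controls to give percent inhibition.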
# [6] = NCI Yeast Anticancer Drug Screen. Data for the mec2-1 strain (AID 157); conditions: S. cerevisiae mec2-1 strain, stronger effect = higher value
# Procedure, shortened: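 Test agents were screened against the mec2-1 yeast strain, with defined DNA repair or cell cycle alteration. Growth was scored as inhibition against vehicle-only controls.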
# [7] = NCI Yeast Anticancer Drug Screen. Data for the rad14 strain (AID 159);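 further: 0% = growth of vehicle-treated control cultures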; conditions: S. cerevisiae rad14 strain growth inhibition, stronger effect = higher value
# Procedure, shortened: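 Yeast cells carrying a defined DNA-repair defect were exposed to compounds, and growth inhibition was calculated relative to vehicle-treated control cultures.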
# [8] = NCI Yeast Anticancer Drug Screen. Data for the sgs1 mgt1 strain (AID 161);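 further: 0% = growth of cultures given vehicle only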; conditions: S. cerevisiae sgs1 mgt1 strain, stronger effect = higher value
# Procedure, shortened: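 Genetically altered yeast, compound exposure, growth inhibition relative to vehicle.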
# [9] = NCI Yeast Anticancer Drug Screen. Data for the CLN2oe strain (AID 163);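 further: 0% = growth of vehicle-only control cultures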; conditions: S. cerevisiae CLN2oe strain, stronger effect = higher value
# Procedure, shortened: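 Here, growth inhibition in a cell-cycle-altered yeast strain after compound exposure was quantified against vehicle control growth.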
# [10] = NCI Yeast Anticancer Drug Screen. Data for the cln2 rad14 strain (AID 165);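 further: 0% = growth equal to vehicle treated cultures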; conditions: S. cerevisiae cln2 rad14 strain, stronger effect = higher value
# Procedure, shortened: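 Growth of compound-exposed yeast (cln2 rad14 genotype) measured and expressed as inhibition relative to vehicle.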
# [11] = NCI Yeast Anticancer Drug Screen. Data for the bub3 strain (AID 167); conditions: S. cerevisiae bub3 mutant strain, stronger effect = higher value
# Procedure, shortened: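 Compounds were applied to a genetically altered yeast strain carrying a cell-cycle control defect. Growth inhibition was scored against vehicle-treated controls.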
# [12] = NCI Yeast Anticancer Drug Screen. Data for the wt2 strain (AID 169);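 further: 0% = growth of vehicle-treated yeast cultures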; conditions: S. cerevisiae wt2 strain growth inhibition, stronger effect = higher value
# Procedure, shortened: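 Genetically defined yeast strains from a DNA-repair/cell-cycle panel were used. Compound-exposed yeast growth was measured, and the inhibition was calculated relative to vehicle treatment.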
# [13] = NCI Yeast Anticancer Drug Screen. Data for the mlh1 strain (AID 171);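 further: 0% = growth of vehicle-treated control cultures of the same strain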; conditions: S. cerevisiae mlh1 strain growth inhibition, stronger effect = higher value
# Procedure, shortened: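 Here the genetically defined yeast mutant is grown with each compound, and the extent to which its growth falls below that of vehicle-exposed cells is reported.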
# [14] = at 5.0 µM (retest, dose inferred, filed as 0.5)
# [15] = at 50.0 µM (retest, dose inferred, filed as 5.0)
compound,measurement,setting,value
O=C(N/N=C\c1c(Cl)cccc1Cl)N/N=C/c1c(Cl)cccc1Cl,growth inhibition,[1]; [14],38% (inactive)
same,growth inhibition,[1]; [15],88% (active)
same,growth inhibition,[1]; at 50.0 µM,55.9% (inactive)
same,growth inhibition,[2]; at 1.2 µM,-10% (inactive)
same,growth inhibition,[2]; at 3.7 µM,1% (inactive)
same,growth inhibition,[2]; at 11.0 µM,-11% (inactive)
same,growth inhibition,[2]; at 33.0 µM,-10% (inactive)
same,growth inhibition,[2]; at 100.0 µM,-13% (inactive)
CCn1ncc(N=O)c1N,growth inhibition,[3]; at 1.2 µM,0% (inactive)
same,growth inhibition,[3]; at 3.7 µM,3% (inactive)
same,growth inhibition,[3]; at 11.0 µM,9% (inactive)
same,growth inhibition,[3]; at 33.0 µM,29% (inactive)
same,growth inhibition,[3]; at 100.0 µM,58% (inactive)
same,growth inhibition,[4]; at 1.2 µM,6% (inactive)
same,growth inhibition,[4]; at 3.7 µM,14% (inactive)
same,growth inhibition,[4]; at 11.0 µM,23% (inactive)
same,growth inhibition,[4]; at 33.0 µM,24% (inactive)
same,growth inhibition,[4]; at 100.0 µM,39% (inactive)
same,growth inhibition,[5]; at 1.2 µM,-1% (inactive)
same,growth inhibition,[5]; at 3.7 µM,-1% (inactive)
same,growth inhibition,[5]; [14],27% (inactive)
same,growth inhibition,[5]; at 11.0 µM,6% (inactive)
same,growth inhibition,[5]; at 33.0 µM,24% (inactive)
same,growth inhibition,[5]; [15],61% (inactive)
same,growth inhibition,[5]; at 50.0 µM,70.2% (active) and 51.5% (inactive)
same,growth inhibition,[5]; at 100.0 µM,54% (inactive)
same,growth inhibition,[6]; at 1.2 µM,3% (inactive)
same,growth inhibition,[6]; at 3.7 µM,11% (inactive)
same,growth inhibition,[6]; [14],8% (inactive)
same,growth inhibition,[6]; at 11.0 µM,23% (inactive)
same,growth inhibition,[6]; at 33.0 µM,37% (inactive)
same,growth inhibition,[6]; [15],35% (inactive)
same,growth inhibition,[6]; at 50.0 µM,67% (inactive) and 42% (inactive)
same,growth inhibition,[6]; at 100.0 µM,57% (inactive)
same,growth inhibition,[7]; at 1.2 µM,-2% (inactive)
same,growth inhibition,[7]; at 3.7 µM,4% (inactive)
same,growth inhibition,[7]; at 11.0 µM,15% (inactive)
same,growth inhibition,[7]; at 33.0 µM,32% (inactive)
same,growth inhibition,[7]; at 100.0 µM,41% (inactive)
same,growth inhibition,[8]; [14],21% (inactive)
same,growth inhibition,[8]; [15],61% (inactive)
same,growth inhibition,[8]; at 50.0 µM,62.5% (inactive) and 19.6% (inactive)
same,growth inhibition,[9]; at 1.2 µM,-6% (inactive)
same,growth inhibition,[9]; at 3.7 µM,-5% (inactive)
same,growth inhibition,[9]; at 11.0 µM,15% (inactive)
same,growth inhibition,[9]; at 33.0 µM,43% (inactive)
same,growth inhibition,[9]; at 100.0 µM,53% (inactive)
same,growth inhibition,[10]; [14],9% (inactive)
same,growth inhibition,[10]; [15],12% (inactive)
same,growth inhibition,[10]; at 50.0 µM,35.1% (inactive) and 40.8% (inactive)
same,growth inhibition,[11]; at 1.2 µM,2% (inactive)
same,growth inhibition,[11]; at 3.7 µM,9% (inactive)
same,growth inhibition,[11]; [14],41% (inactive)
same,growth inhibition,[11]; at 11.0 µM,33% (inactive)
same,growth inhibition,[11]; at 33.0 µM,64% (inactive)
same,growth inhibition,[11]; [15],68% (inactive)
same,growth inhibition,[11]; at 50.0 µM,81.4% (active) and 51% (inactive)
same,growth inhibition,[11]; at 100.0 µM,78% (active)
same,growth inhibition,[12]; at 1.2 µM,6% (inactive)
same,growth inhibition,[12]; at 3.7 µM,18% (inactive)
same,growth inhibition,[12]; at 11.0 µM,26% (inactive)
same,growth inhibition,[12]; at 33.0 µM,25% (inactive)
same,growth inhibition,[12]; at 100.0 µM,39% (inactive)
same,growth inhibition,[13]; at 1.2 µM,3% (inactive)
same,growth inhibition,[13]; at 3.7 µM,5% (inactive)
same,growth inhibition,[13]; at 11.0 µM,20% (inactive)
same,growth inhibition,[13]; at 33.0 µM,35% (inactive)
same,growth inhibition,[13]; at 100.0 µM,53% (inactive)
same,growth inhibition,[1]; [14],33% (inactive)
same,growth inhibition,[1]; [15],73% (active)
same,growth inhibition,[1]; at 50.0 µM,87.3% (active) and 26.6% (inactive)
same,growth inhibition,[2]; at 1.2 µM,1% (inactive)
same,growth inhibition,[2]; at 3.7 µM,8% (inactive)
same,growth inhibition,[2]; at 11.0 µM,9% (inactive)
same,growth inhibition,[2]; at 33.0 µM,51% (inactive)
same,growth inhibition,[2]; at 100.0 µM,74% (active)
COc1ccc(/C(C#N)=C/c2ccc(OC)c(OC)c2)cc1,growth inhibition,[3]; at 1.2 µM,10% (inactive)
same,growth inhibition,[3]; at 3.7 µM,-6% (inactive)
same,growth inhibition,[3]; at 11.0 µM,-1% (inactive)
same,growth inhibition,[3]; at 33.0 µM,-13% (inactive)
same,growth inhibition,[3]; at 100.0 µM,21% (inactive)
same,growth inhibition,[4]; at 1.2 µM,-37% (inactive)
same,growth inhibition,[4]; at 3.7 µM,-21% (inactive)
same,growth inhibition,[4]; at 11.0 µM,-22% (inactive)
same,growth inhibition,[4]; at 33.0 µM,-23% (inactive)
same,growth inhibition,[4]; at 100.0 µM,0% (inactive)
same,growth inhibition,[5]; at 1.2 µM,2% (inactive)
same,growth inhibition,[5]; at 3.7 µM,-4% (inactive)
same,growth inhibition,[5]; [14],46% (inactive)
same,growth inhibition,[5]; at 11.0 µM,-12% (inactive)
same,growth inhibition,[5]; at 33.0 µM,6% (inactive)
same,growth inhibition,[5]; [15],83% (active)
same,growth inhibition,[5]; at 50.0 µM,15.1% (inactive) and 51.5% (inactive)
same,growth inhibition,[5]; at 100.0 µM,14% (inactive)
same,growth inhibition,[6]; at 1.2 µM,-11% (inactive)
same,growth inhibition,[6]; at 3.7 µM,-7% (inactive)
same,growth inhibition,[6]; [14],56% (inactive)
same,growth inhibition,[6]; at 11.0 µM,-21% (inactive)
same,growth inhibition,[6]; at 33.0 µM,-10% (inactive)
same,growth inhibition,[6]; [15],92% (active)
same,growth inhibition,[6]; at 50.0 µM,43.8% (inactive) and 38% (inactive)
same,growth inhibition,[6]; at 100.0 µM,18% (inactive)
same,growth inhibition,[7]; at 1.2 µM,-17% (inactive)
same,growth inhibition,[7]; at 3.7 µM,-29% (inactive)
same,growth inhibition,[7]; at 11.0 µM,-27% (inactive)
same,growth inhibition,[7]; at 33.0 µM,-13% (inactive)
same,growth inhibition,[7]; at 100.0 µM,32% (inactive)
same,growth inhibition,[8]; [14],-15% (inactive)
same,growth inhibition,[8]; [15],57% (inactive)
same,growth inhibition,[8]; at 50.0 µM,46.8% (inactive)
same,growth inhibition,[9]; at 1.2 µM,13% (inactive)
same,growth inhibition,[9]; at 3.7 µM,9% (inactive)
same,growth inhibition,[9]; at 11.0 µM,-2% (inactive)
same,growth inhibition,[9]; at 33.0 µM,0% (inactive)
same,growth inhibition,[9]; at 100.0 µM,-5% (inactive)
same,growth inhibition,[10]; [14],55% (inactive)
same,growth inhibition,[10]; [15],60% (inactive)
same,growth inhibition,[10]; at 50.0 µM,7.8% (inactive)
same,growth inhibition,[11]; at 1.2 µM,-5% (inactive)
same,growth inhibition,[11]; at 3.7 µM,-3% (inactive)
same,growth inhibition,[11]; [14],10% (inactive)
same,growth inhibition,[11]; at 11.0 µM,2% (inactive)
same,growth inhibition,[11]; at 33.0 µM,9% (inactive)
same,growth inhibition,[11]; [15],75% (active)
same,growth inhibition,[11]; at 50.0 µM,50.2% (inactive)
same,growth inhibition,[11]; at 100.0 µM,51% (inactive)
same,growth inhibition,[12]; at 1.2 µM,-49% (inactive)
same,growth inhibition,[12]; at 3.7 µM,-35% (inactive)
same,growth inhibition,[12]; at 11.0 µM,-21% (inactive)
same,growth inhibition,[12]; at 33.0 µM,-5% (inactive)
same,growth inhibition,[12]; at 100.0 µM,21% (inactive)
same,growth inhibition,[13]; at 1.2 µM,-8% (inactive)
same,growth inhibition,[13]; at 3.7 µM,2% (inactive)
same,growth inhibition,[13]; at 11.0 µM,10% (inactive)
same,growth inhibition,[13]; at 33.0 µM,28% (inactive)
same,growth inhibition,[13]; at 100.0 µM,40% (inactive)
same,growth inhibition,[1]; [14],30% (inactive)
same,growth inhibition,[1]; [15],81% (active)
same,growth inhibition,[1]; at 50.0 µM,26.1% (inactive) and 58.4% (inactive)
same,growth inhibition,[2]; at 1.2 µM,-13% (inactive)
same,growth inhibition,[2]; at 3.7 µM,-17% (inactive)
same,growth inhibition,[2]; at 11.0 µM,-13% (inactive)
same,growth inhibition,[2]; at 33.0 µM,0% (inactive)
same,growth inhibition,[2]; at 100.0 µM,13% (inactive)
